High-throughput results deposited in PubChem BioAssay by National Center for Advancing Translational Sciences (NCATS).
This is a sample that favours compounds with a hit; in the whole collection about 19% have one here.
AMA1-RON2 inh – inhibitors of Plasmodium falciparum AMA1-RON2 interaction; 360,000 tested, 0.2% active; AlphaScreen AMA1-biotinylated RON2 peptide binding; Potency, µM (series often up to 58.2 µM), for inactives: at the highest dose activity change, negative = inhibition, hits mostly inhibitors; AID 720542;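 also: potency is read from the fitted curve at half-maximal effect; 0% = vehicle wells and -100% = peptide control; nearly all actives have a fitted effect of over 45% in size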
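AMA1 (3D7) with his tag at 25 nM final met compounds first, then biotinylated RON2 peptide at 25 nM; detection used donor plus acceptor beads, 10 µg/mL apiece, read by AlphaScreen after 30 min at room temperature.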
Shiga inhibitor – blocks Shiga toxin action in Vero cells; 290,000 tested, 9.2% active; inhibition, % at 38.7 µM; Vero cells, Shiga toxin protein synthesis inhibition reporter; in the data active = inhibition mostly above about 28%, no sharp cut-off; inactive = mostly below about 43%; also: 0% is about no effect
SARS PLP yeast – inhibitors of SARS-CoV papain-like protease in yeast. S. cerevisiae expressing SARS-CoV PLpro, growth rescue. Potency, µM (top dose mostly 32.9 µM), without a hit: at the highest dose activity, positive = growth rescue, actives largely listed as activators. 330,000 tested, 0.19% active. AID 485353; calls by dose curve; also: potency is read from the fitted curve at half-maximal effect; 0% is about no effect; nearly all actives have a fitted effect of over 55% in size
CHX counter – counter-screen for Shiga toxin inhibitors: cycloheximide protein synthesis inhibition; cell reporter, cycloheximide protein synthesis inhibition counterscreen; max response, %; 300,000 tested, 12% active; AID 2314; in the data active = max response mostly above about 13%, no sharp cut-off; inactive = mostly below about 14%; also: read at 38.3 µM for the half of the compounds with a filed dose; 0% is about no effect
Pf growth 48h – P. falciparum growth inhibition at 48 hours (one generation); Potency, µM (highest dose often 28.7 µM), without a hit: at the top dose activity change, negative = inhibition, hits mostly inhibitors; P. falciparum luciferase growth in erythrocytes, 48 h; AID 504832; 310,000 tested, 5.9% active; also: potency is read from the fitted curve at half-maximal effect; % is scaled to controls: 0 for no effect and ±100 for the full control effect
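Luminescence readout; reporter = integrated firefly luciferase in P. falciparum. RBC culture at 2% hematocrit, 0.1% parasitemia final, 37 C/5% CO2; decreased signal taken as growth inhibition.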
Pf growth 96h – P. falciparum growth inhibition at 96 hour, primary screen for plastid delayed-death inhibitors. P. falciparum luciferase reporter growth, 96 h. Potency, µM (doses to about 28.7 µM), inactives show at the top dose activity change, negative = inhibition, most hits filed as inhibitors. 320,000 tested, 6.9% active. AID 504834; also: potency is read from the fitted curve at half-maximal effect; % is scaled to controls: 0 for no effect and ±100 for the full control effect
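96 h incubation, 37 C, 5% CO2, of luciferase-reporter P. falciparum-infected RBCs (2% hematocrit, 0.05% parasitemia final) with test compounds; endpoint luminescence.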
* hit, by the source's call; [ ] = remark or other dose. Unless noted, calls follow the shape of the dose curve; as a rule, active = well fitted curve in the direction sought with a large enough effect; inconclusive = small, poorly fitted or top-dose-only effect, or another doubt; inactive = no such curve, though single readings can be large; an effect the other way counts as inactive or inconclusive.

What do the screens show for `CC1C(=O)N(Cc2cn(CCC3OCCCO3)nn2)CCS(=O)(=O)N1Cc1ccc(-c2cccc(CO)c2)cc1` (stereo not drawn)?
AMA1-RON2 inh: 13.3%

How did Brc1ccc(-n2cnc(-c3ccccc3)c2)cc1 do in these assays?
AMA1-RON2 inh: -21.1%; Shiga inhibitor: 60.1*; SARS PLP yeast: -2.2%; CHX counter: 51.5*; Pf growth 48h: 181.0%; Pf growth 96h: 425.3%

How did Cn1c(O)c(N=NC(=O)c2ccccc2O)c2ccccc21 do in these assays?
AMA1-RON2 inh: 23.6%; Shiga inhibitor: 62.3*; SARS PLP yeast: -2.7%; CHX counter: 36.9*; Pf growth 48h: -0.7%; Pf growth 96h: -2.0%

Results for C=CCNC(=O)/C(=C\C=C\c1ccccc1)NC(=O)c1ccc(OCCCC)cc1 ?
AMA1-RON2 inh: -7.6%; Shiga inhibitor: 15.1; SARS PLP yeast: -13.1%; CHX counter: 0.3; Pf growth 48h: 34.6%; Pf growth 96h: 88.2%

What do the screens show for `Cc1ccc(CN=C2Nc3ccccc3CS2)cc1`?
AMA1-RON2 inh: 14.2%; Shiga inhibitor: 82.2*; SARS PLP yeast: 4.2%; CHX counter: 34.5*; Pf growth 48h: 206.3%; Pf growth 96h: 326.1%

Results for O=C1NC(=O)/C(=C/c2cccc3ccccc23)S1 ?
AMA1-RON2 inh: 11.6%; Shiga inhibitor: 16.0; SARS PLP yeast: -17.8%; CHX counter: 16.7*; Pf growth 48h: 0.7%; Pf growth 96h: -15.3%

Results for O=C(CCc1ccccc1)NCCSc1ccccc1 ?
AMA1-RON2 inh: 6.4%; Shiga inhibitor: 94.5*; SARS PLP yeast: -0.3%; CHX counter: 30.6*; Pf growth 48h: -13.2%[5.75 µM]; Pf growth 96h: 82.3%

Results for CC(C)OC(=O)NS(=O)(=O)c1cccc([N+](=O)[O-])c1 ?
AMA1-RON2 inh: 1.1%; Shiga inhibitor: -18.6; SARS PLP yeast: -1.0%; CHX counter: -2.8; Pf growth 48h: -21.0%; Pf growth 96h: 40.8%

Results for Cc1cccc(NC(=S)N2CCN(c3cc(C)ccc3C)CC2)c1 ?
AMA1-RON2 inh: 0.2%[11.6 µM]; Shiga inhibitor: -19.9; SARS PLP yeast: -11.5%; CHX counter: 1.8; Pf growth 48h: 13.3%; Pf growth 96h: -0.1%

What do the screens show for `CCC1=Nc2cc(C(=O)N3CCCCC3)ccc2Sc2ccc(C)cc21`?
AMA1-RON2 inh: -11.1%; Shiga inhibitor: 4.7; SARS PLP yeast: 0.2%; CHX counter: 2.6; Pf growth 48h: inconclusive; Pf growth 96h: 3.4%

What do the screens show for `CCC1Nc2ncnc(N3CCOCC3)c2N(Cc2ccc(Cl)cc2)C1=O` (stereo not drawn)?
AMA1-RON2 inh: -0.5%; SARS PLP yeast: -2.7%

What do the screens show for `COc1ccc(NC(=O)CN(C)Cc2cccs2)cc1Cl`?
AMA1-RON2 inh: 13.0%; Shiga inhibitor: 21.5; SARS PLP yeast: -1.0%; CHX counter: 11.5; Pf growth 48h: inconclusive; Pf growth 96h: -28.3%

How did CCN1CCN(C(=O)c2ccc3c(c2)N(Cc2ccccc2)C(=O)c2ccccc2S3(=O)=O)CC1 do in these assays?
AMA1-RON2 inh: -4.4%; Shiga inhibitor: -10.4; SARS PLP yeast: -0.4%; CHX counter: -2.2; Pf growth 48h: 6.57µM*; Pf growth 96h: 23.0%

What do the screens show for `OCc1ccccc1-c1cnc2cccnn12`?
AMA1-RON2 inh: -4.7%

How did OCCC1CN(C2CCC2)CCN1Cc1ccc(F)c(F)c1 (stereo not drawn) do in these assays?
AMA1-RON2 inh: -18.7%; Shiga inhibitor: -14.5; SARS PLP yeast: inconclusive; CHX counter: -1.4; Pf growth 48h: -1.4%; Pf growth 96h: 11.7µM*

How did Cc1ccc(O)c(C=Nc2cc(C)ccc2O)c1 do in these assays?
AMA1-RON2 inh: 15.8%; Shiga inhibitor: 67.2; SARS PLP yeast: -28.6%; CHX counter: 14.9*; Pf growth 48h: inconclusive; Pf growth 96h: inconclusive

Results for COc1ccc(OC)c2[nH]c(=O)c(CCNS(=O)(=O)c3ccc(F)cc3)cc12 ?
AMA1-RON2 inh: -2.4%; Shiga inhibitor: 17.1; SARS PLP yeast: 1.9%; CHX counter: -1.3; Pf growth 48h: -23.6%; Pf growth 96h: 39.6%

What do the screens show for `O=C(Nc1ccc(N2CCCC2)c(Cl)c1)c1cccc(-c2cc3ccccc3oc2=O)c1`?
AMA1-RON2 inh: -6.4%; Shiga inhibitor: -11.4; SARS PLP yeast: -6.8%; CHX counter: 0.6; Pf growth 48h: 0.0%; Pf growth 96h: 13.4%
